Active and inactive are the calls of the source. Entries that show only a call come without a potency. Calls follow the shape of the dose curve; as a rule, active = well fitted curve in the direction sought with a large enough effect in the repeat runs; inconclusive = weak or mixed curves; inactive = flat fitted curve, though single readings scatter.
test: qHTS assay to test for compound auto fluorescence at 460 nm (blue) in HepG2 cells (AID 720687); conditions: autofluorescence 405/460 nm, 1 h; series mostly up to 91.3 µM
From the text: U.S. Tox21 Program National Center for Advancing Translational Sciences [NCATS] NIH Chemical Genomics Center [NCGC] U.S. Environmental Protection Agency [EPA] National Institutes of Environmental Health Sciences [NIEHS] National Toxicology Program [NTP] U.S. Food and Drug Administration [FDA] Tox21 Assay Overview: Compound auto fluorescence often interferes with screening of the compound library against various biological targets and signaling pathways. Some of these compounds may have fluorophoric properties. Such properties may interfere with the assay outputs resulting in false positives and/or negatives. To decrease such complications and ensure the compound activities are relevant in terms of biological response, the Tox21 10K compound library was screened for auto fluorescence. From the fluorophores used as reporter signals in our screening assays, the auto fluorescence equivalencies of compounds against three fluorophores have been evaluated: Triamterene, Fluorescein and Rose Bengal sodium for blue, green and red fluorescence, respectively. The fluorescence intensities were measured using Excitation/Emission wavelengths at 405/460nm, 485/535nm and 540/590nm for blue, green and red labels, respectively. This assay includes the blue fluorescence data.
Tox21 Assay Protocol Summary: 2,000 HepG2 cells in 5 uL of culture medium (MEM containing 10% FBS) per well were dispensed into black wall/clear bottom 1536-well plates using a Multidrop Combi Dispenser (ThermoFisher Scientific, Waltham, MA). The assay plates were incubated overnight at 37 C to allow cell attachment to the well bottom, followed by the transfer of 23 nL compound or DMSO vehicle by a pintool work station (Kalypsys , San Diego, CA). After the assay plates were incubated for 1 hr at 37 C and 5% CO2, fluorescence intensities in the assay plates were measured by an Envision (PerkinElmer, Shelton, CT) plate reader using three labels for measuring blue, green and red fluorescence at […] 460, 535 and 590 nm respectively.

SMILES | Potency
IC(I)I | inactive
CC(C)[C@@H]1CC[C@@H](C)CC1=O | inactive
O=[Se](O)O | inactive
FC(F)(F)C(Cl)Br (stereo not given) | inactive
C[C@]12CC[C@@H]3c4ccc(O)cc4CC[C@H]3[C@@H]1CC[C@@H]2O | inactive
c1ccc2c(c1)[nH]c1ccccc12 | inactive
COC(=O)c1ccc(C)cc1 | inactive
COc1ccc(C(=O)c2ccccc2O)c(O)c1 | inactive
c1ccc2c(c1)ccc1cc3c(ccc4ccccc43)cc12 | inactive
C/C=C/C(=O)N(CC)c1ccccc1C | inactive
OCCNCCO | inactive
C=CCCCCCCCCCC | inactive
CN(C)CCCN1c2ccccc2Sc2ccc(Cl)cc21 | inactive
CC(C)[N+](C)(CCOC(=O)C1c2ccccc2Oc2ccccc21)C(C)C | inactive
COC(=O)CC(=O)OC | inactive
CCCCCCCCCCC(CO)CCCCCCCC (stereo not given) | inactive
CC(C)=CCO | inactive
Clc1ccc(Sc2cc(Cl)c(Cl)cc2Cl)cc1 | inactive
O=C(O)c1ccc(O)cc1 | inactive
CC/C=C\C/C=C\C/C=C\CCCCCCCC(=O)O | inactive

SMILES | Potency
CC(=O)Oc1c(C)c(C)c2c(c1C)CC[C@@](C)(CCC[C@H](C)CCC[C@H](C)CCCC(C)C)O2 | inactive
CCc1cccc2c3c([nH]c12)C(CC)(CC(=O)O)OCC3 (stereo not given) | inactive
C=CC(=O)OCCCC | inactive
c1ccc2ncccc2c1 | inactive
O=Cc1ccccc1C=O | inactive
CC(=O)Nc1ccc2c(c1)Cc1cc(NC(C)=O)ccc1-2 | inactive
CCOC(=O)C(C)Oc1ccc(Oc2cnc3cc(Cl)ccc3n2)cc1 (stereo not given) | inactive
C=CN1CCCC1=O | inactive
COC(=O)C(C)Oc1ccc(Oc2ncc(C(F)(F)F)cc2Cl)cc1 (stereo not given) | inactive
CC1(C)NC(=O)N(c2ccc([N+](=O)[O-])c(C(F)(F)F)c2)C1=O | inactive
CC1(C)C(C=C(Cl)Cl)C1C(=O)OCc1cccc(Oc2ccccc2)c1 (stereo not given) | inactive
NCCN | inactive
CC(=O)[C@@]1(O)CC[C@H]2[C@@H]3C[C@H](C)C4=CC(=O)C=C[C@]4(C)[C@@]3(F)[C@@H](O)C[C@@]21C | inactive
O=S1(=O)CCCO1 | inactive
C=C[C@H]1CN2CC[C@H]1C[C@@H]2[C@@H](O)c1ccnc2ccc(OC)cc12 | inactive
O=C(O)CCCC(=O)O | inactive
C=C[C@@]1(C)CC(=O)[C@]2(O)[C@@]3(C)[C@@H](O)CCC(C)(C)[C@@H]3[C@H](O)[C@H](OC(C)=O)[C@@]2(C)O1 | inactive
C=C[Si](OCCOC)(OCCOC)OCCOC | inactive
O=C(O)CCCCCCCCCCCC(=O)O | inactive
ClC/C=C/CCl | inactive

Reference: PubChem BioAssay (Tox21)
